# Data: the supplement of paper PMC10338343
# ± gives the standard deviation. Whole data set: some 6,600 sequences, median “pre-steady-state target cleavage rate” near 0.07, cut for the highest 2% near 0.72. The sample holds the highest values, similar sequences and a random draw of the others, so the mix is not that of the screen.
# System: MIWI (PIWIL1) piRISC loaded with Kctd7 piRNA (30 nt)
# Assay: pre-steady-state target cleavage rate (min^-1); MIWI and MILI are mouse PIWI proteins and EfPiwi is from a freshwater sponge; tags in brackets are library labels; higher = faster piRNA-guided slicing of the target
# Details: guide: Kctd7 piRNA 5'p-UGUUAAUCUCUCAGAGAAGGUGACAGUGAU; auxiliary factor: 500 nM mouse GTSF1
# Procedure: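 Cleave-'n-Seq: a library of target RNAs (target site embedded in constant flanks, ACAGCATTCCGCGTTAGTGATATCCG... 5' flank; DNA-blocked outside the site) at 0.1 nM was incubated with 1 nM active mouse MILI or MIWI piRISC (synthetic 5'-monophosphorylated piRNA guide) with or without 500 nM mouse GTSF1 at 33 °C for 1 min to 16 h. Uncleaved targets were sequenced and normalised to non-target controls, and the pooled three trials were fitted to a burst-and-steady-state model to give the pre-steady-state cleavage rate (min^-1; k3 is constrained to at most 1e-4). Sequence is the target site only; target names encode pairing extent (gX:gY) and contiguous / 1-mismatch / 2-mismatch / bulge geometry. Fits with R² ≤ 0 are excluded.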
row,Sequence,pre-steady-state target cleavage rate
1,UACACUGUCUCCUUCUCUGAGAGAUUAACA,0.599 ± 0.034
2,UUGACUGUCACCUUCUCUGUGAGAUUAACA,0.267 ± 0.011
3,AUCACUGUCACCUUCACUGAGUGAUUAACA,0.0332 ± 0.007
4,UACACUGUGACCUUCUCUGAGAGAUUAACA,0.464 ± 0.037
5,UAGACUGUCACCUGUCUCUGAGAGAUUAACA,0.561 ± 0.036
6,UUCACUGUCUCCUUCUCUGAGAGAUUAUCA,0.231 ± 0.035
7,AUAACUGUCACCUUCUCUGAGAGAUUAACA,0.675 ± 0.03
8,UAGACUUUCACCUUCUCUGAGAGAUUAACA,0.612 ± 0.033
9,UAGACUGUCACCUUCUCUCAGAGAUUAACA,0.154 ± 0.016
10,UAGACUGUCACCUUCUCUCAGAGUUUAACA,0.0473 ± 0.0063
11,UAGUCGUCACCUUCUCUGAGAGAUUAACA,0.7 ± 0.049
12,AUCACUGUCACCUUCUCUGAGAGAUUAACG [g2:g30:cont:t1G],0.713 ± 0.037
13,AACACUCUCACCUUCUCUGAGAGAUUAACA,0.564 ± 0.035
14,AUCACUGACACCUUCUCUGAGAGUUUAACA,0.644 ± 0.16
15,AUGACUGUCACCUUCUCUGUGAGAUUAACA,0.278 ± 0.013
16,UACACACUCACCUUCUCUGAGAGAUUAACA,0.568 ± 0.044
17,UAGUGUGUCAGCUUCUCUGAGAGAUUAAGA,0.0938 ± 0.015
18,AUCAGCUGUCACCUUCUCUGAGAGAUUAACA,0.792 ± 0.043
19,UAGUGACACACCAUCUCUGAGAGAAUAACA,0.0218 ± 0.0057
20,UACACUGUCACCUUCUGUGUGAGAUUAACA,0.0849 ± 0.012

row,Sequence,pre-steady-state target cleavage rate
1,UACACUGUCACCUUCUCUGAGAGAUUAACG [g2:g28:cont:t1G],0.566 ± 0.047
2,AUCACUCUCACCUUCUCUGAGAGAUUAACA,0.551 ± 0.029
3,UAGUCUGUCAACUUCUCUGAGAGAUUAACA,0.593 ± 0.024
4,UACACUAGUCACCUUCUCUGAGAGAUUAACA,0.663 ± 0.029
5,UAGACUGUCACCAUCUCUGAGAGAUUAAGA,0.112 ± 0.018
6,AUCACUGUCACCGUUCUCUGAGAGAUUAACA,0.774 ± 0.052
7,AUCACUAGUCACCUUCUCUGAGAGAUUAACA,0.724 ± 0.04
8,AUCACUGUCACCUUCUCUGAGAGAAUUAACA,0.738 ± 0.13
9,AUCUCUGUCACCUUCUCUCAGAGAUUAACA,0.105 ± 0.0088
10,UAGACUGUCACUUUCUCUGAGAGAUUAACA,0.8 ± 0.043
11,UAGACAGUCACCUUCUCUGAGAGAUUAACA,0.656 ± 0.033
12,UUCACUGUGCACCUUCUCUGAGAGAUUAACA,0.606 ± 0.05
13,UUCACUGACACCUUCUCUGAGAGUUUAACA,0.591 ± 0.11
14,UAGUGAGUCAGCUUCUCUGAGAGAAUAACA,0.199 ± 0.032
15,UAGUGACUGACCUUCUCUGAGAGAUUAACA,0.363 ± 0.037
16,UGCACUGUCACCUUCUCUGAGAGAUUAACA,0.726 ± 0.039
17,UAUACUGUCACCUUCUCUGAGAGAUUAACA,0.767 ± 0.047
18,UAGUGUCACACCUUCUCUGAGAGAUAUUGA,0.00616 ± 0.0033
19,UAGUGACAGACCUUCUCUGAGACAUUAACA,0.039 ± 0.0076
